# Compound activity deposited in PubChem BioAssay by National Center for Advancing Translational Sciences (NCATS).
# Shown are actives, neighbours in structure and some others; about 10% of the full set was active somewhere.
# G9a block – qHTS Assay for Inhibitors of Histone Lysine Methyltransferase G9a | Potency, µM (top dose mostly 102 µM), inactives show at the top dose activity, negative = inhibition, usual class: inhibitors | 8.8% of 350,000 active | AID 504332, 2011 | G9a H3K9 monomethylation, AlphaScreen, 2 h; also: potency is read from the fitted curve at half-maximal effect; nearly all actives have a fitted effect of over 75% in size
#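 Compounds were preincubated with 20 nM G9a for 15 min, after which biotinylated H3K9 peptide (500 nM) and SAM (20 uM) started a 2 h room-temperature reaction. Monomethylated product was quantified by antibody-based AlphaScreen chemiluminescence.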
# PLK1 PBD inh – qHTS for Inhibitors of PLK1-PDB (polo-like kinase 1 - polo-box domain): Primary Screen | Serine/threonine-protein kinase PLK1 (Homo sapiens), P53350 | Plk1 PBD binding of FITC phosphopeptide, fluorescence polarization | Potency, µM, for inactives: max response, negative = inhibition, hits mostly inhibitors | 2.8% of 360,000 active | AID 720504, 2013; also: potency is read from the fitted curve at half-maximal effect; series mostly up to about 57 µM; nearly all actives have a fitted effect of over 65% in size
# Target sequence (P53350 whole entry, looked up, the tested form may be a part): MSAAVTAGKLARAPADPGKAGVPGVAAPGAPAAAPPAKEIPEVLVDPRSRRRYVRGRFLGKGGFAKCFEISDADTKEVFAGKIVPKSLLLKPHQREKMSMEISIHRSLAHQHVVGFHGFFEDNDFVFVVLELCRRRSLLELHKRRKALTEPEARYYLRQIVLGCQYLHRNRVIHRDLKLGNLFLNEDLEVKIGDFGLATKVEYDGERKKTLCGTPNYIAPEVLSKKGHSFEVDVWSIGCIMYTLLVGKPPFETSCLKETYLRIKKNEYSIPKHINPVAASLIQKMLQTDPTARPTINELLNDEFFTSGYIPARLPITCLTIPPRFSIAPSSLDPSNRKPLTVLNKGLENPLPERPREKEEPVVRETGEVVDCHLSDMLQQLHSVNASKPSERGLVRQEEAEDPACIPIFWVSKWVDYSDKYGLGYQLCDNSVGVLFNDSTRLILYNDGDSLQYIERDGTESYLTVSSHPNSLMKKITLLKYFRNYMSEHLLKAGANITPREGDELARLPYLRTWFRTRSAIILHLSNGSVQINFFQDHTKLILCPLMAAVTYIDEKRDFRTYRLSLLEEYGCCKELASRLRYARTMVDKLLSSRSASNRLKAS
# VDR inhibitor – Inhibitors of the vitamin D receptor (VDR): qHTS; Potency, µM, for inactives: max response, negative = inhibition, usual class: inhibitors; AID 504847, 2011; VDR-SRC2-3 peptide fluorescence polarization, 2 h; 0.93% of 400,000 active; also: potency is read from the fitted curve at half-maximal effect
#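 Compounds are added to VDR with labelled SRC2-3 coactivator peptide and held 2 h at room temperature. Inhibition of the VDR–peptide interaction is then read as a change in fluorescence polarization.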
# Sfp inh – qHTS Assay for Inhibitors of Bacillus subtilis Sfp phosphopantetheinyl transferase (PPTase) | 4'-phosphopantetheinyl transferase ffp (Bacillus subtilis), Q9F4F7 | Biochemical Sfp PPTase activity, qHTS | Potency, µM, without a hit: largest response in the series, negative = inhibition, actives largely listed as inhibitors | 3.5% of 310,000 active | AID 1490, 2009;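 also: the enzyme is Sfp with the accession as filed and its product quenches rhodamine fluorescence; potency is read from the fitted curve at half-maximal effect; 0% = enzyme reaction without inhibitor and -100% = no enzyme wells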
#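 Reaction rates are the 30-min fluorescence difference (ex 525, em 598 nm) in wells containing 15 nM Sfp, 5 uM rhodamine-CoA and 12.5 uM BHQ-2-YbbR at pH 7.6 with 10 mM MgCl2.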
# MmCpn inh – Inhibitors of TCP-1 ring complex (TRiC) of Methanococcus maripaludis (MmCpn): qHTS. 0.031% of 330,000 active. Potency, µM (highest dose often 76.9 µM), for the others: at the highest dose activity, negative = inhibition, actives largely listed as inhibitors. Chaperonin Mm-Cpn (Methanococcus maripaludis). purified Mm-Cpn ATPase, ADP Transcreener TR-FRET; also: potency is read from the fitted curve at half-maximal effect; nearly all actives have a fitted effect of over 80% in size
#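 TR-FRET (320 nm excitation; 590 and 665 nm emission) reports ADP made from 10 uM ATP by 25 nM enzyme; compounds were preincubated 10 min, reaction run 30 min, both at 37°C.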
# CCT chaperon mod – High-Throughput Screening for Modulators of Cytosolic Chaperonin Activity; purified chaperonin ATPase assay, HTRF ADP detection, 30 min; activity change, % (concentration not given with the values), hits read low; 0.3% of 360,000 active; in the data active = activity change below about -30%
#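 TRiC at 40 or 20 nM final (batch-dependent) in 30 mM Tris pH 7.4, 100 mM KCl, 5 mM MgCl2, 1 mM DTT, with compound at single 76 uM and 10 uM ATP, 30 min at 37 deg C. ADP detected by HTRF Transcreener, 665/615 ratio.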
# Numbers without * were called inactive; ? = inconclusive; · = no result shown; [ ] = dose if it differs, or a comment. Unless noted, calls follow the shape of the dose curve; as a rule, active = well fitted curve in the direction sought with a large enough effect; inconclusive = small, poorly fitted or top-dose-only effect, or another doubt; inactive = no such curve, though single readings can be large; an effect the other way counts as inactive or inconclusive. Unless noted, % is scaled to controls: 0 for no effect and ±100 for the full control effect.
SMILES,G9a block,PLK1 PBD inh,VDR inhibitor,Sfp inh,MmCpn inh,CCT chaperon mod
Cc1ccc(C(=O)O)cc1NC1(c2ccccc2)C(=O)c2ccccc2C1=O,-5.5%[59 µM],·,14.6%,·,·,·
Nc1cc(C(=O)N2CCN(c3ccc([N+](=O)[O-])cc3)CC2)ccc1N1CC2CC(C1)c1cccc(=O)n1C2 (configuration not stated),?,-12.8%,-4.7%,-1.4%,0.6%,-1.3
O=C(CSc1nc2cc(S(=O)(=O)N3CCOCC3)ccc2o1)NC1CCCc2ccccc21 (configuration not stated),?,6.7µM*,?,10µM*,-2.5%,2.4
COc1ccccc1NC(=S)N(Cc1ccc(C)cc1)Cc1cccnc1,4.3%[59 µM],-15.6%,6.9%,21.4%,0.3%,-5.5
O=C(CSCC(=O)N1CCOCC1)Nc1ccccc1,44.7µM*,-12.5%,3.1%,2.9%,0.2%,2.6
CN1CCN(c2ccc(-c3cccc(NC(=O)COc4ccccc4)c3)nn2)CC1,?,-1.2%,8.3%,·,-2.7%,-2.7
COc1ccc(-n2c(Cc3cccn3C)nnc2SCC(=O)NCC2CCCO2)cc1 (configuration not stated),?,3.7%,2.0%,50.1µM*,1.7%,-1.0
CCc1cc(=O)oc2cc3occ(C)c3cc12,-1.8%[59 µM],-3.2%,-9.6%,-0.7%,-0.2%,1.1
COc1ccccc1NC(=O)Cn1c(C)cc(C)c(C#N)c1=O,-0.9%[59 µM],·,3.5%,·,·,·
Cn1nc(C(=O)NCc2ccc(F)cc2)cc1C(=O)NCc1ccc(F)cc1,-43.3%,-0.5%,-2.1%,·,-0.7%,0.0
O=C(NCCCN1CCOCC1)C(=O)NCC1OCCN1S(=O)(=O)c1ccc(Br)cc1 (configuration not stated),7.5%,-0.8%,1.3%,11.5%,1.7%,-1.1
COc1ccc2[nH]cc(CCNc3ncncc3-c3ccccc3Cl)c2c1,-17.4%[0.501 µM],·,-14.9%,-19.7%,·,·
O=C(CSc1ccccc1F)OCC(=O)N1CCN(C(=O)c2ccco2)CC1,?,-26.5%,7.6%,·,-0.9%,1.8
C=C1C(=O)OC2CC1C(OC(C)=O)CC(C)=CCCC(C)=CCC[C@@]2(C)O (some centres not stated),-2.5%[2.33 µM],·,35.5µM*,-13.9%,·,·
CC(=O)c1ccc(NC(=O)CSc2nc(-c3cccc(F)c3)nc3c2c(=O)n(C)c(=O)n3C)cc1,0.7%[59 µM],·,-4.2%,·,·,·
Cc1c(NC(=O)Nc2c(Cl)cccc2Cl)c(=O)n(-c2ccccc2)n1C,-9.7%,-2.8%,15.6%,9.7%,1.9%,1.2
Cc1cccc(Cn2cc(/C=C/[N+](=O)[O-])c3ccccc32)c1,-9.9%[59 µM],-26.2%,?,-7.0%,-1.0%,1.8
COc1ccc(C=O)cc1COc1ccccc1F,33.2%[59 µM],-6.1%,-11.3%,4.0%,-4.8%,-1.7
COc1ccc(-c2nn3c(-c4cc(-c5ccccc5)n[nH]4)nnc3s2)cc1,·,·,-16.7%,·,·,·
NS(=O)(=O)c1ccc(NC(=S)NC(=O)c2ccc(Br)o2)cc1,?,21.2µM*,-21.9%,56.2µM*,1.5%,-2.9
COC(=O)c1ccc(COc2ccccc2/C=C(\C#N)C(=O)NC(C)C)cc1,-33.3%,-17.0%,-3.7%,10.0%,1.6%,-1.3
CC1CCCCN1C(=O)CSc1n[nH]c(-c2ccccc2)n1 (configuration not stated),-2.0%[59 µM],·,16.1%,·,·,·
Cc1cccc(C)c1-n1cccc1/C=C1/C(=N)N2C(=NC1=O)SN=C2S(C)(=O)=O,31.6µM*,21.2µM*,?,4.2%,-0.3%,-3.0
CC[n+]1c(-c2ccc(C)cc2)csc1Nc1c(C)n(C)n(-c2ccccc2)c1=O,8.91µM*,-1.9%,-10.7%,5.0%,0.0%,-1.7
O=C(Nn1c(Cc2cccs2)nc2ccccc2c1=O)c1cccs1,50.1µM*,-0.8%,15.9%,11.5%,-5.8%,-1.3
SMILES,G9a block,PLK1 PBD inh,VDR inhibitor,Sfp inh,MmCpn inh,CCT chaperon mod
CCC1CCCCN1S(=O)(=O)c1ccc([N+](=O)[O-])cc1 (configuration not stated),70.8µM*,?,28.7%,0.4%,-1.7%,-3.0
CN(C(=O)Cn1nc(Cc2cccnc2)c2ccccc2c1=O)c1cccc(C(F)(F)F)c1,-18.5%[59 µM],·,-23.5%,·,·,·
CSc1ncc(Cl)c(C(=O)C(C#N)c2nc3c(C)cc(C)cc3c(=O)[nH]2)n1 (configuration not stated),?,21.2µM*,?,-9.3%,-13.5%,-4.9
O=C(CN1CCN(S(=O)(=O)c2ccc(Cl)cc2)CC1)Nc1ccc(N2CCOCC2)cc1,56.2µM*,-3.1%,-6.5%,3.3%,-1.0%,-2.3
COc1ccc(NC(=O)c2sc3nc(-c4cc5ccc(OC)cc5oc4=O)[nH]c(=O)c3c2C)cc1,2.7%[59 µM],·,-5.7%,·,·,·
COc1cc(C2C(C(=O)c3ccc(C)o3)=C(O)C(=O)N2c2cc(C)on2)cc(OC)c1OC (configuration not stated),0.1%[59 µM],6.7%,0.6%,-19.2%,4.8%,3.4
Cc1ccc(CN2CCCN(C)CC2)c(C)c1,3.55µM*,18.9µM*,79.4µM*,-18.9%,-1.2%,-4.9
COc1ccc(C2=NN(C(=O)CSc3nc4ncc(Cl)cc4[nH]3)C(c3ccco3)C2)cc1 (configuration not stated),56.2µM*,-14.1%,3.5%,-8.0%,?,0.9
Cc1nc2cnc(N(C)C)nc2n(C)c1=O,2.9%[12.7 µM],·,10.8%,15.7%,·,·
COCCCNCCOc1ccccc1-c1ccccc1,7.94µM*,-1.2%,13.8%,-11.2%,-1.7%,-0.9
CCOC(=O)c1c(C)nc2sc(C(N)=O)c(N)c2c1-c1ccc(OC)cc1,-32.7%[59 µM],-4.8%,10.5%,-18.0%,-16.9%,-3.0
COCCN(C(=O)CSc1nnc(Nc2ccccc2F)s1)c1c(N)n(Cc2ccccc2)c(=O)[nH]c1=O,14.1µM*,?,21.2%,24.5%,2.6%,-5.5
Nc1ccccc1N=Cc1ccc(-c2cccc(Cl)c2)o1,?,?,-8.4%,31.6µM*,-7.4%,1.4
O/N=C1\CCC\C1=C/c1ccco1,56.2µM*,-3.0%,0.1%,17.1%,0.3%,-0.8
O=C(Nc1ccccc1)c1ccc(C(=O)Nc2ccccc2)nc1,?,18.9µM*,-10.8%,3.4%,-0.5%,-1.1
c1ccc(-c2cnc(SCCN3CCOCC3)n2CC2CCCO2)cc1 (configuration not stated),2.51µM*,-1.3%,-10.1%,-19.7%,0.2%,-3.0
Cc1ccc2c(C)c(C(=O)NCC(c3ccc(Cl)cc3)N3CCOCC3)oc2c1 (configuration not stated),12.6µM*,·,1.1%,·,·,·
COc1ccc(CCNCC(=O)Nc2ccc(C)c(Br)c2)cc1OC,39.8µM*,-7.2%,1.4%,-18.3%,4.1%,1.0
COc1ccccc1NC(=O)CN1CC(=O)Nc2ccccc21,20µM*,2.0%,-2.3%,9.0%,-0.5%,-0.7
CNCCOc1ccccc1OC(C)C,17.8µM*,-3.3%,9.3%,-10.3%,-1.4%,2.7
